# Measurements reported in PubChem BioAssay AID624296 (National Center for Advancing Translational Sciences (NCATS), 2012).
# Among all 350,000 compounds or so, about 9,900 (2.8%) were called active. Roughly 15% stayed inconclusive and do not appear here. The call rests on the fitted dose curve; in most records, active means well fitted activation curve with a large enough effect; inconclusive means small, poorly fitted or top-dose-only effect; inactive means no such curve, though single readings can be large or run the other way. The list comes from a sample in which actives are over-represented; it also holds similar structures and randomly drawn compounds. Where a call stands in place of a potency, no number is given.
# Assay: A quantitative high throughput screen for small molecules that induce DNA re-replication in MCF 10a normal breast cells. Further: nearly all actives have a fitted effect of over 50% in size.
# Conditions: MCF 10A DNA re-replication, Hoechst nuclear intensity, 48 h; series mostly up to 46.1 µM
# Potency means the concentration at half of the fitted maximal effect.
row,Structure (SMILES),Potency
1,CC(=O)Nc1ccc(NC(=O)C(NS(=O)(=O)c2ccc3c(c2)OCCO3)C(C)C)cc1 (stereo not drawn),inactive
2,Cc1csc(=O)n1CCC(=O)OCC(=O)NNC(=O)c1ccc(Br)cc1,inactive
3,O=C(COC(=O)CN1C(=O)C2CCCCC2C1=O)Nc1ccc(F)c(F)c1F (stereo not drawn),inactive
4,Cn1c(=O)c2c(nc(SCC(=O)Nc3ccccc3N3CCCCC3)n2C)n(C)c1=O,inactive
5,Cc1ccccc1N1CCN(C(=O)c2cccnc2)CC1,inactive
6,O=C(Nc1cc(-c2ccccc2)nn1-c1ccccc1F)c1ccc([N+](=O)[O-])cc1,inactive
7,COc1ccc(S(=O)(=O)N2CCN(C(C)C(=O)Nc3ccc(C(C)C)cc3)CC2)cc1 (stereo not drawn),inactive
8,c1ccc(-c2c[nH]c(-c3ccccc3)c2)cc1,inactive
9,CCN1C[C@@H]2[C@@H]3C(=O)N(C)C(=O)[C@@H]3[C@](C)(C1=O)N2C(=O)c1ccccc1,inactive
10,COc1ccc(-c2csc3nc(-c4ccccc4F)oc(=O)c23)cc1OC,8.2 µM (active)
11,Cc1ccc(C(=O)Nc2sc(Cc3ccc4c(c3)OCO4)c(C)c2C(N)=O)cc1,4.11 µM (active)
12,COc1ccc(C(=O)NC2CCCc3c2cnn3-c2cccc(C)c2C)c(OC)n1 (stereo not drawn),18.4 µM (active)
13,Cc1nn(-c2ccccc2)c(C)c1/C=C/C(=O)OC(C)C(N)=O (stereo not drawn),inactive
14,Cc1ccc2nc(Nc3ccccc3)cc(C)c2c1,inactive
15,COc1cccc(/C=C/C(=O)OCC(=O)N2CCN(c3ccccc3)CC2)c1,inactive
16,C=CC[C@@H](CC(=O)NCCO)C(=O)N[C@H](C)COC(=O)[C@@H](CC=C)CC(=O)OC(C)(C)C,inactive
17,Cc1ccc(S(=O)(=O)N2CCN(C(=O)c3cc(S(=O)(=O)N4CCOCC4)ccc3F)CC2)cc1,inactive
18,OCc1ccc(-c2ccccc2)c(-c2ccccc2)c1,23.1 µM (active)
19,O=C(N/N=C/c1sc(N2CCCCC2)nc1-c1cccs1)c1cccnc1,0.461 µM (active)
20,O=C(COC(=O)/C=C/c1cccc(Cl)c1)NCc1cccs1,inactive
21,COc1ccc(-c2n[nH]c(C)c2-c2ccc(OC)c(OC)c2)c(O)c1,16.4 µM (active)
22,Cc1ccc2c(c1)C1C[N+](C)(CC(=O)c3ccccc3)CCC1N2C(=O)c1ccccc1Cl (stereo not drawn),inactive
23,CCc1sc(C(=O)N2CCN(CC(=O)Nc3cccc(F)c3)CC2)cc1C,inactive
24,O=C(O)CCn1cc(/C=C/C(=O)c2ccc(Cl)cc2)c(-c2cccc(Br)c2)n1,4.11 µM (active)
25,Cc1ccc(NS(=O)(=O)c2ccc(N/N=C/c3ccccc3OCC(=O)O)c([N+](=O)[O-])c2)c(C)c1,inactive
26,Cn1c(CO)cnc1SCc1ccccc1,inactive
27,CNN/C(N=Cc1ccc([N+](=O)[O-])s1)=N\S(=O)(=O)c1cc(C)c(Cl)cc1SCc1ccccc1,inactive
28,Cc1nc2ccc(NC(=O)C3CCCCC3)cc2s1,inactive
